# Source: the supplement of paper PMC3545927
# This is one part of the list. How many sequences the whole screen found active is unknown.
# Target: furin, P09958
# Test: furin cleavage Z-score vs untreated control; higher = more cleavage, active = 3.5 or more, inactive = 1 or less, 8 variable residues between constant flanks
# Summary of the method: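 Sequencing of released DNA, tagged with adapters by PCR, gave read counts used as abundance. That DNA was freed when purified furin cut N-terminally bead-bound 8-mer peptides fused to a cDNA oligonucleotide, in 0.01 ml reactions at 1:10 enzyme:substrate in 50 mM HEPES pH 7.5 with CaCl2 and NaCl, lasting 7.5, 15 or 30 min. The cleavage Z-score was the lowess-adjusted log count versus furin-free reactions, scaled by median absolute deviation.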
# Chain of furin, P09958 (P09958 whole entry): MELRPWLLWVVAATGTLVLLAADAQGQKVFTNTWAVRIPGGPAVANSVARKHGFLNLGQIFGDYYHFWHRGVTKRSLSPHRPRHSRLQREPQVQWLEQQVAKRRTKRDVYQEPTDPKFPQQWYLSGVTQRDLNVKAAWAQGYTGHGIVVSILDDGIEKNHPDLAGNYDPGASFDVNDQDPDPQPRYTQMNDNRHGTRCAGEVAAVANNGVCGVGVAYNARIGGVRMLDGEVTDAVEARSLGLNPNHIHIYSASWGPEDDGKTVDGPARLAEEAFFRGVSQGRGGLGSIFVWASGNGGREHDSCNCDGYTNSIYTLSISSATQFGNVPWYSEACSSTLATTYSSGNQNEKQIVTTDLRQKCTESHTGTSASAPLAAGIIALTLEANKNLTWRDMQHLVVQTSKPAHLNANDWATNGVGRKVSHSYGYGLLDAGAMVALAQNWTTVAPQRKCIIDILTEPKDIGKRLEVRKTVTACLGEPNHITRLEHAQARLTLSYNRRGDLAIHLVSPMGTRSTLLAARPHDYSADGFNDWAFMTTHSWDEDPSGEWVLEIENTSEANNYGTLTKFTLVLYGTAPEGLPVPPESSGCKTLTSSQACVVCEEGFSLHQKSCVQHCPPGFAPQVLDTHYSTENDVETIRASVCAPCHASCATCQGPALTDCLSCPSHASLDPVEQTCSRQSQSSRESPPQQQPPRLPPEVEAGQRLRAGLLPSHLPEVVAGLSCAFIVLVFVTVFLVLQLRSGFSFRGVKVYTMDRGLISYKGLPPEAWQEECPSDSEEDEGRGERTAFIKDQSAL
Sequence,furin cleavage Z-score (7.5 min),furin cleavage Z-score (15 min),furin cleavage Z-score (30 min)
CARQMRSASIAGNASASA [FS-2400],0.584 (inactive),2.25,4.94 (active)
CARRKKILDVAGNASASA [FS-3049],0.884 (inactive),0.207 (inactive),-1.99 (inactive)
CARQNRSRSIAGNASASA [FS-2362],-0.846 (inactive),0.141 (inactive),-0.0686 (inactive)
CARKWRSWKVAGNASASA [FS-2274],1.07,1.35,0.0619 (inactive)
CARQMRSVDVAGNASASA [FS-3039],2.09,3.9 (active),5.69 (active)
CAEKMALYDVAGNASASA [HC1456],0.218 (inactive),-0.51 (inactive),0.171 (inactive)
CARERRWQDVAGNASASA [FS-1698],-0.457 (inactive),0.122 (inactive),1.79
CAVVCCSMSIAGNASASA [HC2084],-0.331 (inactive),-1.27 (inactive),0.12 (inactive)
CARVTRSLDVAGNASASA [FS-3127],5.89 (active),8.68 (active),7.6 (active)
CAGGDIYHSVAGNASASA [HC1649],-1.03 (inactive),-0.366 (inactive),-0.802 (inactive)
CASSPCSAHLAGNASASA [HC2497],0.244 (inactive),0.911 (inactive),0.262 (inactive)
CAAVLTSMLTAGNASASA [HC1245],-1.15 (inactive),1.56,0.027 (inactive)
CANWQRARRFAGNASASA [FS-912],3.9 (active),4.91 (active),5.21 (active)
CARSNRQLGIAGNASASA [FS-2185],0.465 (inactive),-0.691 (inactive),0.216 (inactive)
CANWQKLETFAGNASASA [HC1037],0.812 (inactive),-1.06 (inactive),0.807 (inactive)
CANFHKARRFAGNASASA [FS-1143],-0.34 (inactive),-0.616 (inactive),-0.0235 (inactive)
CAVSRRSRGIAGNASASA [FS-2857],1.63,3.08,4.54 (active)
CAAAARARRFAGNASASA [FS-1108],2.41,5.92 (active),6.24 (active)
CAVSRRARRFAGNASASA [FS-1436],10.2 (active),11.6 (active),10.4 (active)
CAVSKRHVRIAGNASASA [FS-2114],-0.647 (inactive),1.47,2.71
CAAAAAAAAAAGNASASA [NE2],2.09,0.496 (inactive),2.15
CATAFVGAGLAGNASASA [HC1074],-0.799 (inactive),-0.776 (inactive),-1.06 (inactive)
CAGVRLHRFAAGNASASA [HC1224],-0.592 (inactive),-0.925 (inactive),-0.313 (inactive)

Sequence,furin cleavage Z-score (7.5 min),furin cleavage Z-score (15 min),furin cleavage Z-score (30 min)
CAQKKVTFDRAGNASASA [HC1395],-0.415 (inactive),-0.119 (inactive),-0.531 (inactive)
CAKYIMTCMSAGNASASA [HC982],-1.5 (inactive),-0.454 (inactive),-2.07 (inactive)
CAGEVQIVSTAGNASASA [HC689],-0.7 (inactive),0.651 (inactive),-0.62 (inactive)
CAYPGHITGHAGNASASA [HC315],0.244 (inactive),-0.868 (inactive),0.3 (inactive)
CAESENKVVIAGNASASA [HC1283],-1.56 (inactive),-1.01 (inactive),-1.31 (inactive)
CAGKELRKRSAGNASASA [FS-998],6.16 (active),6.24 (active),6.7 (active)
CALPIRRKRSAGNASASA [FS-1028],13 (active),13.8 (active),9.29 (active)
CAMEVLRKRSAGNASASA [FS-911],-0.513 (inactive),-0.258 (inactive),0.754 (inactive)
CATLERRKRSAGNASASA [FS-1172],11.2 (active),9.64 (active),8.54 (active)
CACCCRRKRSAGNASASA [FS-118],7.96 (active),7.28 (active),6.41 (active)
CACQCRFFRSAGNASASA [FS-1313],0.733 (inactive),-1.88 (inactive),-0.461 (inactive)
CAKVKANLLSAGNASASA [HC1409],0.199 (inactive),-1.82 (inactive),-0.858 (inactive)
CADYMEECSQAGNASASA [HC1809],0.775 (inactive),0.374 (inactive),-0.614 (inactive)
CAMEQCSQHLAGNASASA [HC1722],2.51,1.08,0.422 (inactive)
CANGTMRIVGAGNASASA [HC1181],0.253 (inactive),1.69,-0.0933 (inactive)
CAEVVTITWVAGNASASA [HC145],-0.85 (inactive),0.512 (inactive),-0.407 (inactive)
CAIFRAAVCTAGNASASA [HC750],-0.737 (inactive),-0.718 (inactive),-0.0235 (inactive)
CACCSMSYSWAGNASASA [HC1370],0.447 (inactive),-0.385 (inactive),0.225 (inactive)
CADRHFRKRSAGNASASA [FS-925],9.05 (active),11.3 (active),9.58 (active)
CATLARRKRSAGNASASA [FS-1423],11.4 (active),11.2 (active),9.32 (active)
CAERRKRKRSAGNASASA [FS-1119],11.5 (active),11.6 (active),9.13 (active)
CASNGRRKRSAGNASASA [FS-1570],11 (active),11.1 (active),9.24 (active)
